Measurements reported in PubChem BioAssay (EPA / NIEHS).
Active and inactive are the calls of the source. How the source made its calls: active means hit-call score of the fitted dose curve at least 0.9, where 1 is the maximum; inactive means score below 0.9.

How the values were obtained:
[1] = ATG_CRE_CIS: Attagene CIS-FACTORIAL HepG2 Assay for human cAMP Responsive Element (CRE) binding protein 3 (AID 2282926); details: HepG2 CRE cis-reporter, Attagene multiplexed mRNA; actives raise or lower the signal
Method in brief: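 Multiplexed transcription-unit reporters transfected into HepG2; 24 h dosing; RT-PCR/capillary electrophoresis fluorescence read-out; bidirectional fit vs DMSO.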

[2] = target: CCAAT/enhancer-binding protein beta (Homo sapiens) (UniProt P17676); experiment: ATG_C_EBP_CIS: Attagene CIS-FACTORIAL HepG2 Assay for human CCAAT/Enhancer Binding Protein (C/EBP) beta (AID 2282927); details: HepG2 Attagene cis-factorial transcription factor reporter; actives raise or lower the signal
Method in brief: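 Transiently transfected HepG2 (MRTU library, endogenous TF-driven promoters); 24 h dosing; total RNA → oligo(dT) RT → PCR → 6-FAM primer extension → HpaI digest → CE; fit bidirectionally vs DMSO.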

[3] = ATG_CMV_CIS: Attagene CIS-FACTORIAL HepG2 Assay for human CMV (Internal Marker) (AID 2282928); details: HepG2 CMV promoter reporter, transcription factor profiling; actives raise or lower the signal;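 further: endpoint acts as a background internal control marker rather than a target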
Method in brief: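 Cell system: HepG2, transiently transfected multiple reporter units under cis promoters. Exposure: 24 h. Detection: RT-PCR, FAM labeling, HpaI digestion, capillary electrophoresis. Analysis: bidirectional, DMSO baseline.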

[4] = ATG_DR4_LXR_CIS: Attagene CIS-FACTORIAL HepG2 Assay for human Liver X Receptor (LXR), DR4 submotif (AID 2282929); details: HepG2 Attagene DR4 cis-reporter, mRNA transcription; actives raise or lower the signal
Method in brief: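 Measures endogenous transcription factor activity via a DR4-driven reporter transcript in human HepG2 cells. Compounds incubated 24 h; mRNA quantified by RT-PCR and capillary electrophoresis, analysed as gain or loss of signal versus DMSO.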

[5] = target: Aryl hydrocarbon receptor (Homo sapiens) (UniProt P35869); experiment: ATG_Ahr_CIS: Attagene CIS-FACTORIAL HepG2 Assay for human Aryl Hydrocarbon Receptor (Ahr) (AID 2282930); details: HepG2 AhR cis-factorial reporter transcription; actives raise or lower the signal
Method in brief: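 Read-out: reporter mRNA quantified by RT-PCR with fluorescent primer extension and capillary electrophoresis. Human HepG2 liver cells carried transfected cis-promoter reporter units and were exposed to chemical for 24 h; gain or loss fitted relative to DMSO.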

[6] = ATG_AP_1_CIS: Attagene CIS-FACTORIAL HepG2 Assay for human Activator Protein 1 (AP-1) (AID 2282931); details: HepG2 Attagene cis-factorial AP-1 reporter mRNA; actives raise or lower the signal
Method in brief: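 Bidirectional concentration-response fitting against DMSO controls. Underlying signal: reporter mRNA from cis-promoter constructs in transiently transfected HepG2, measured after 24 h by RT-PCR and capillary electrophoresis.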

[7] = ATG_AP_2_CIS: Attagene CIS-FACTORIAL HepG2 Assay for human Activator Protein 2 (AP-2) (AID 2282932); details: HepG2 AP-2 cis-reporter, Attagene transcription factor profiling; actives raise or lower the signal
Method in brief: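 Multiplexed mRNA reporter assay in HepG2: cis-regulated units report endogenous factor activity after 24 h treatment. Fluorescence from capillary electrophoresis of RT-PCR products gives the signal, with DMSO as baseline.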

[8] = ATG_BRE_CIS: Attagene CIS-FACTORIAL HepG2 Assay for human Bone Morphogenetic Protein (BMP) Response Element (BRE) (AID 2282933); details: HepG2 BMP response element reporter, Attagene transcription factor profiling; actives raise or lower the signal
Method in brief: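 Read-out: reporter mRNA induction quantified by RT-PCR and capillary electrophoresis after 24 h chemical exposure of transfected HepG2 cells. Endogenous factor activity on the BMP response element; gain or loss fitted against DMSO baseline.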

[9] = target: Retinoic acid receptor alpha (Homo sapiens) (UniProt P10276); experiment: ATG_DR5_RAR_CIS: Attagene CIS-FACTORIAL HepG2 Assay for human Retinoic Acid Receptor Alpha (RARE), DR5 submotif (AID 2282934); details: HepG2 Attagene cis-factorial RARE DR5 reporter, mRNA; actives raise or lower the signal
Method in brief: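 Read-out: DR5-driven reporter transcript measured by RT-PCR, 6-FAM primer extension, HpaI digest and capillary electrophoresis. Human HepG2 liver cells carry transiently transfected cis-element reporter constructs; dosing lasts 24 h. Gain or loss of signal fitted against DMSO baseline.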

Chain of Aryl hydrocarbon receptor (Homo sapiens) (P35869 whole entry, looked up): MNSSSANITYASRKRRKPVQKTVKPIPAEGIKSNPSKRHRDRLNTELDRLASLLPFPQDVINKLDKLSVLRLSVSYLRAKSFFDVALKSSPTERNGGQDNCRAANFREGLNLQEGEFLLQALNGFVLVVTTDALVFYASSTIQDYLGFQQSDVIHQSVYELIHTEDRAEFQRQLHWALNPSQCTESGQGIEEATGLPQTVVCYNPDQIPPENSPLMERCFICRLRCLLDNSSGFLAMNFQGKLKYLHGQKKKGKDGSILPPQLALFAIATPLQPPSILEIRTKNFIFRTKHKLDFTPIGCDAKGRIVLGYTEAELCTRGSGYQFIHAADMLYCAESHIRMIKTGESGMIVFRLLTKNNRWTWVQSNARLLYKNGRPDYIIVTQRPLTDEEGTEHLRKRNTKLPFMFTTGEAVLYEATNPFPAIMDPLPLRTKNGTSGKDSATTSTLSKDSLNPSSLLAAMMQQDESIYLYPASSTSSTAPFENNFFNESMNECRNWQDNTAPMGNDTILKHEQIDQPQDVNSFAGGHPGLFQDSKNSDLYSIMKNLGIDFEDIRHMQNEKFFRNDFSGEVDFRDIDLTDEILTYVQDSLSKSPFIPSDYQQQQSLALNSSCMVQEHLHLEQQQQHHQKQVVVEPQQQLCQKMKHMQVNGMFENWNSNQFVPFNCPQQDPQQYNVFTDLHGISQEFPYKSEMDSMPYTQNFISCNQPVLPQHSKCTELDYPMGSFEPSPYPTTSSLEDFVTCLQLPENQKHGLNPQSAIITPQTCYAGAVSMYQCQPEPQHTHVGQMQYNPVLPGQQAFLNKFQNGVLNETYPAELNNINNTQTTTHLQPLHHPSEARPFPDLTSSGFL
Chain of CCAAT/enhancer-binding protein beta (Homo sapiens) (P17676 whole entry, looked up): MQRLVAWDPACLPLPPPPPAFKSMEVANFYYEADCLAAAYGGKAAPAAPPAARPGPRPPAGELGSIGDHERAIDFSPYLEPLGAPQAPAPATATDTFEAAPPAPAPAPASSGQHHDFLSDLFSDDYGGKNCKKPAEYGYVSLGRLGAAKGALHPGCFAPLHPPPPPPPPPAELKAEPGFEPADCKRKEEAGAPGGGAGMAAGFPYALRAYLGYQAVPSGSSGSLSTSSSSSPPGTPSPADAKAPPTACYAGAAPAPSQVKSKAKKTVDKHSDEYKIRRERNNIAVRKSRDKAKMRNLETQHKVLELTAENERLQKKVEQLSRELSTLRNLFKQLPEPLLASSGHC
Chain of Retinoic acid receptor alpha (Homo sapiens) (P10276 whole entry, looked up): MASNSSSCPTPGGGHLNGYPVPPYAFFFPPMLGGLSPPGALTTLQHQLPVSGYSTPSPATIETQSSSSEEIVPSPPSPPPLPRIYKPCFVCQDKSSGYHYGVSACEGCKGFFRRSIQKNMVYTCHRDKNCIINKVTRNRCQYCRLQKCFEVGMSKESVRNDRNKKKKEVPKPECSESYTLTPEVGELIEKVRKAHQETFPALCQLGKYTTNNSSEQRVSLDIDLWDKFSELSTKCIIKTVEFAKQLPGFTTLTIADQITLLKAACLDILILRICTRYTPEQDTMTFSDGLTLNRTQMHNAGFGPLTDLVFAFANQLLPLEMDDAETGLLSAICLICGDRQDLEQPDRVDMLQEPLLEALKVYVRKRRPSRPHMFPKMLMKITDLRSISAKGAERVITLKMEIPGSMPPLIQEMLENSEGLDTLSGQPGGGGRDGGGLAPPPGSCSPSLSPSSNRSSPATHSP

With `CC(=O)Oc1c(C)c(C)c2c(c1C)CC[C@@](C)(CCC[C@H](C)CCC[C@H](C)CCCC(C)C)O2` the outcome [1] was “inactive”, the outcome [2] was “inactive” and the outcome [3] was “inactive”. The outcome [4] was “inactive”, the outcome [5] was “inactive” and the outcome [6] was “inactive”. For the same molecule, the outcome [7] was “inactive”, the outcome [8] was “inactive” and the outcome [9] was “inactive”.
For `CC(C)Cc1ccccc1`, the outcome [1] was “inactive”, the outcome [2] was “inactive” and the outcome [3] was “inactive”. The outcome [4] was “inactive”, the outcome [5] was “inactive” and the outcome [6] was “inactive”. For the same molecule, the outcome [7] was “inactive”, the outcome [8] was “inactive” and the outcome [9] was “inactive”.
In the case of `CCCCCCCCOC(C)=O`, the outcome [1] is reported as “inactive”, the outcome [2] is reported as “inactive” and the outcome [3] is reported as “inactive”. For the same molecule, the outcome [4] was “inactive”, the outcome [5] was “inactive” and the outcome [6] was “inactive”. For the same molecule, the outcome [7] was “inactive”, the outcome [8] was “inactive” and the outcome [9] was “inactive”.
For `O=Cc1ccccc1O`, the outcome [1] was “inactive”, the outcome [2] was “inactive” and the outcome [3] was “inactive”. The outcome [4] was “inactive”, the AC50 [5] was 48.5 µM (active) and the outcome [6] was “inactive”. For the same molecule, the outcome [7] was “inactive”, the outcome [8] was “inactive” and the outcome [9] was “inactive”.
For `C=CC(=O)OCC(CO)(COC(=O)C=C)COC(=O)C=C`, the AC50 [1] was 163 µM (active), the outcome [2] was “inactive” and the AC50 [3] was 5.31 µM (active). The AC50 [4] was 18 µM (active), the outcome [5] was “inactive” and the AC50 [6] was 100 µM (active). For the same molecule, the AC50 [7] was 27.8 µM (active) and the AC50 [8] was 100 µM (active).
In the case of `CC/C=C\CCOC(C)OCC` (stereo unspecified), the outcome [1] is reported as “inactive”, the outcome [2] is reported as “inactive” and the outcome [3] is reported as “inactive”. For the same molecule, the outcome [4] was “inactive”, the outcome [5] was “inactive” and the outcome [6] was “inactive”. For the same molecule, the outcome [7] was “inactive” and the outcome [8] was “inactive”.
With `C1COCO1` the outcome [1] was “inactive”, the outcome [2] was “inactive” and the outcome [3] was “inactive”. For the same molecule, the outcome [4] was “inactive”, the outcome [5] was “inactive” and the outcome [6] was “inactive”. For the same molecule, the outcome [7] was “inactive” and the outcome [8] was “inactive”.
In the case of `CCCO[Si](OCCC)(OCCC)OCCC`, the outcome [1] is reported as “inactive”, the outcome [2] is reported as “inactive” and the outcome [3] is reported as “inactive”. The outcome [4] was “inactive”, the outcome [5] was “inactive” and the outcome [6] was “inactive”. The outcome [7] was “inactive” and the outcome [8] was “inactive”.
With `CCCCOCCOCCOCCO` the outcome [1] was “inactive”, the outcome [2] was “inactive” and the outcome [3] was “inactive”. The outcome [4] was “inactive”, the outcome [5] was “inactive” and the outcome [6] was “inactive”. The outcome [7] was “inactive”, the outcome [8] was “inactive” and the outcome [9] was “inactive”.
With `CC(C)COC(=O)c1ccccc1` the outcome [1] was “inactive”, the outcome [2] was “inactive” and the outcome [3] was “inactive”. The outcome [4] was “inactive”, the outcome [5] was “inactive” and the outcome [6] was “inactive”. For the same molecule, the outcome [7] was “inactive”, the outcome [8] was “inactive” and the outcome [9] was “inactive”.
In the case of `O=C1OC2(c3ccc(O)cc3Oc3cc(O)ccc32)c2ccccc21`, the outcome [1] is reported as “inactive”, the outcome [2] is reported as “inactive” and the outcome [3] is reported as “inactive”. The outcome [4] was “inactive”, the AC50 [5] was 25.9 µM (active) and the outcome [6] was “inactive”. The outcome [7] was “inactive” and the outcome [8] was “inactive”.
With `O=C(O)c1cccc(Cl)n1` the outcome [1] was “inactive”, the outcome [2] was “inactive” and the outcome [3] was “inactive”. For the same molecule, the outcome [4] was “inactive”, the outcome [5] was “inactive” and the outcome [6] was “inactive”. For the same molecule, the outcome [7] was “inactive”, the outcome [8] was “inactive” and the outcome [9] was “inactive”.
For `COC(=O)c1cccc(C(=O)OC)c1`, the outcome [1] was “inactive”, the outcome [2] was “inactive” and the outcome [3] was “inactive”. The outcome [4] was “inactive”, the AC50 [5] was 71.4 µM (active) and the outcome [6] was “inactive”. For the same molecule, the outcome [7] was “inactive”, the outcome [8] was “inactive” and the outcome [9] was “inactive”.
For `c1ccc(Sc2ccccc2)cc1`, the outcome [1] was “inactive”, the outcome [2] was “inactive” and the outcome [3] was “inactive”. The outcome [4] was “inactive”, the outcome [5] was “inactive” and the outcome [6] was “inactive”. For the same molecule, the outcome [7] was “inactive”, the outcome [8] was “inactive” and the outcome [9] was “inactive”.
With `CCCCN(CCCC)CCCCCCN(CCCC)CCCC` the outcome [1] was “inactive”, the outcome [2] was “inactive” and the outcome [3] was “inactive”. For the same molecule, the outcome [4] was “inactive”, the outcome [5] was “inactive” and the outcome [6] was “inactive”. For the same molecule, the outcome [7] was “inactive”, the outcome [8] was “inactive” and the outcome [9] was “inactive”.
With `Cc1ccncc1` the outcome [1] was “inactive”, the outcome [2] was “inactive” and the outcome [3] was “inactive”. For the same molecule, the outcome [4] was “inactive”, the outcome [5] was “inactive” and the outcome [6] was “inactive”. The outcome [7] was “inactive”, the outcome [8] was “inactive” and the outcome [9] was “inactive”.
For `CCCCCCCC1CCCC1=O` (stereo unspecified), the outcome [1] was “inactive”, the outcome [2] was “inactive” and the outcome [3] was “inactive”. The outcome [4] was “inactive”, the outcome [5] was “inactive” and the outcome [6] was “inactive”. For the same molecule, the outcome [7] was “inactive”, the outcome [8] was “inactive” and the outcome [9] was “inactive”.
In the case of `CCC(CC)CO`, the outcome [1] is reported as “inactive”, the outcome [2] is reported as “inactive” and the outcome [3] is reported as “inactive”. For the same molecule, the outcome [4] was “inactive”, the outcome [5] was “inactive” and the outcome [7] was “inactive”. For the same molecule, the outcome [8] was “inactive”.
In the case of `CCCCCCCOC(C)=O`, the outcome [1] is reported as “inactive”, the outcome [2] is reported as “inactive” and the outcome [3] is reported as “inactive”. The outcome [4] was “inactive”, the outcome [5] was “inactive” and the outcome [6] was “inactive”. For the same molecule, the outcome [7] was “inactive”, the outcome [8] was “inactive” and the outcome [9] was “inactive”.
In the case of `CCc1cccc(O)c1`, the outcome [1] is reported as “inactive”, the outcome [2] is reported as “inactive” and the outcome [3] is reported as “inactive”. For the same molecule, the outcome [4] was “inactive”, the outcome [5] was “inactive” and the outcome [7] was “inactive”. The outcome [8] was “inactive”.
In the case of `O=C1CCC(=O)N1`, the outcome [1] is reported as “inactive”, the outcome [2] is reported as “inactive” and the outcome [3] is reported as “inactive”. For the same molecule, the outcome [4] was “inactive”, the outcome [5] was “inactive” and the outcome [7] was “inactive”. For the same molecule, the outcome [8] was “inactive”.
With `CCCCOCCOCCO` the outcome [1] was “inactive”, the outcome [2] was “inactive” and the outcome [3] was “inactive”. The outcome [4] was “inactive”, the outcome [5] was “inactive” and the outcome [6] was “inactive”. The outcome [7] was “inactive”, the outcome [8] was “inactive” and the outcome [9] was “inactive”.
For `CC1COC(=O)O1` (stereo unspecified), the outcome [1] was “inactive”, the outcome [2] was “inactive” and the outcome [3] was “inactive”. For the same molecule, the outcome [4] was “inactive”, the outcome [5] was “inactive” and the outcome [7] was “inactive”. The outcome [8] was “inactive”.
In the case of `Nc1cc([N+](=O)[O-])ccc1C(=O)O`, the outcome [1] is reported as “inactive”, the outcome [2] is reported as “inactive” and the outcome [3] is reported as “inactive”. The outcome [4] was “inactive”, the AC50 [5] was 20.3 µM (active) and the outcome [6] was “inactive”. For the same molecule, the outcome [7] was “inactive”, the outcome [8] was “inactive” and the outcome [9] was “inactive”.
In the case of `Nc1ccc(O)c(N)c1`, the outcome [1] is reported as “inactive”, the outcome [2] is reported as “inactive” and the outcome [3] is reported as “inactive”. For the same molecule, the outcome [4] was “inactive”, the AC50 [5] was 14.5 µM (active) and the outcome [6] was “inactive”. The outcome [7] was “inactive”, the AC50 [8] was 42.2 µM (active) and the outcome [9] was “inactive”.
For `CC(C)(C)c1cccc(O)c1`, the outcome [1] was “inactive”, the outcome [2] was “inactive” and the outcome [3] was “inactive”. For the same molecule, the outcome [4] was “inactive”, the outcome [5] was “inactive” and the outcome [7] was “inactive”. The outcome [8] was “inactive” and the outcome [9] was “inactive”.
For `c1ccc2scnc2c1`, the outcome [1] was “inactive”, the outcome [2] was “inactive” and the outcome [3] was “inactive”. The outcome [4] was “inactive”, the AC50 [5] was 50.8 µM (active) and the outcome [6] was “inactive”. The outcome [7] was “inactive” and the outcome [9] was “inactive”.
In the case of `O=c1cc(-c2ccc(O)cc2)oc2cc(O)cc(O)c12`, the AC50 [1] is reported as 26 µM (active), the AC50 [2] is reported as 16.8 µM (active) and the AC50 [3] is reported as 6.31 µM (active). The AC50 [4] was 7.83 µM (active), the outcome [5] was “inactive” and the AC50 [6] was 64.3 µM (active). The outcome [7] was “inactive” and the outcome [9] was “inactive”.
